# ABHD5-PLIN5 inh – ABHD5-PLIN5 protein interaction inhibition; inhibition, % at 4 µM; Q00G26+Q8WTS1; hit rate 0.78% among 360,000; Split G. princeps luciferase complementation, luminescence, 4 h; AID 602281;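 active = inhibition above the mean inhibition across every tested compound plus 3 SD, cut at about 22% in these data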
# NOD2 RIPK2 PPI – NOD2-RIPK2 protein interaction inhibition | O43353 | CHO BLA complementation NOD2-RIPK2, CCF4 ratio | inhibition, % at 4.98 µM | hit rate 0.38% among 360,000; in the data active = inhibition above about 21%
# PRMT1 FP inh – PRMT1 (human) inhibition, primary screen | Q99873 | hit rate 1.3% among 370,000 | recombinant PRMT1, activity-based probe fluorescence polarization | inhibition, % at 2.79 µM;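 active = inhibition above about 21% made by adding two undisclosed values, limit read from the data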
# TLR4-MyD88 BLA – blocks binding of human TLR4 to MyD88; O00206+Q99836; HeLa CL3-4 TLR4/MyD88 BLA complementation, FRET ratio; inhibition, % at 8.4 µM; hit rate 0.18% among 200,000; in the data active = inhibition above about 25%
# Granule exo inh – lytic granule exocytosis inhibition; TALL-104 LAMP-1 surface exposure, flow cytometry; cells stimulated with thapsigargin and PMA; inhibition, % at 10 µM; hit rate 0.66% among 360,000;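 active = inhibition above about 55%, limit read from the data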
# TLR9-MyD88 inh – inhibitors of human TLR9-MyD88 binding; Q9NR96+Q99836; CHO BLA complementation TLR9-MyD88, CCF4 FRET ratio; inhibition, % at 4.98 µM; hit rate 0.21% among 340,000; AID 504734;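 active = inhibition above the mean over all tested compounds plus 3 SD, cut at about 21% in these data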
# ABHD5-PLIN5 conf – confirmation of human ABHD5-PLIN5 interaction inhibitors; shares compounds with ABHD5-PLIN5 inh; biochemical ABHD5-PLIN5 interaction, luminescence; inhibition, % at 4 µM; hit rate 67% among 2,200; AID 651612; in the data active = inhibition above about 23%
# HNF4 split-luc – active in HNF4 split-luciferase counter-screen for ABHD5-PLIN5 inhibitors | shares compounds with ABHD5-PLIN5 inh | HNF4 dimerization, luminescence, biochemical | inhibition, % at 4 µM | hit rate 77% among 2,200 | AID 651674;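 active = mean inhibition across replicate wells exceeding the computed hit threshold, cut at about 13% in these data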;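 note: light from luciferase halves that rejoin when HNF4 fusion proteins dimerize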
# Hits are given with their value; – = inactive; · = no result shown. Only some compounds are listed: those with a hit (about 2.6% of all), similar ones and a draw of the others.
SMILES,ABHD5-PLIN5 inh,NOD2 RIPK2 PPI,PRMT1 FP inh,TLR4-MyD88 BLA,Granule exo inh,TLR9-MyD88 inh,ABHD5-PLIN5 conf,HNF4 split-luc
COC(=O)C1CN(Cc2ccc(F)cc2)CCS(=O)(=O)N1Cc1ccccc1 (configuration not stated),·,·,–,·,·,·,·,·
CCC(=O)Nc1cccc(C(=O)/C=C/c2cc(Br)ccc2OC)c1,50.6,–,–,–,–,–,92.2,79.0
COc1ccc(-n2c(O)c(/C=C3\C=Nc4ccccc43)c(=O)[nH]c2=O)cc1,31.4,–,–,·,–,–,–,23.5
O=C(CCl)N(C/C=C/c1ccccc1)c1ccc2c(c1)OCCO2,24.9,–,–,–,–,–,23.6,29.0
O=C1NC(=O)/C(=C/c2ccc(N3CCOCC3)o2)N1,28.5,–,–,·,–,–,26.5,47.4
c1cn2c(-c3ccoc3)cncc2n1,23,–,–,·,–,·,34,35
COc1ccc(-c2cc(=O)n(CCC#N)[nH]2)cc1,26,–,–,–,–,–,–,–
CC(=O)c1ccc2noc(-c3ccc(C)cc3)c2c1,29.0,–,–,–,–,–,–,22.0
Cc1ccc(NC(=O)CCc2nnc3ccc(NCc4ccco4)nn23)nc1,38.8,–,–,·,–,–,–,24.1
Cc1ccc(S(=O)(=O)Cc2sc3ccccc3[n+]2C)cc1,–,–,·,–,–,–,·,·
CCCCOC(=O)/C=C\C(=O)OCCCC,–,–,–,·,–,–,·,·
CCN1CCN(Cc2ccc(NC(=O)c3ccc(C)c(/C=C/c4cnc(Nc5cc(N6CCNCC6)nc(C)n5)cn4)c3)cc2C(F)(F)F)CC1,28,–,·,·,–,–,36,–
COc1ccc(C=C2CS(=O)(=O)CC(=Cc3ccc(OC)cc3)C2=O)cc1,93.8,–,–,·,–,–,103.4,105.0
CN(C)CCCN(C(=O)c1cc(-c2cccs2)nc2ccccc12)c1nc2c(F)cccc2s1,–,–,–,·,–,–,·,·
Cn1nnnc1Sc1ncnc2scc(-c3cc4ccccc4o3)c12,29.1,–,–,·,–,–,70.9,77.3
C[C@@H]1CN([C@@H](C)CO)C(=O)CCCn2cc(nn2)CO[C@H]1CN(C)C(=O)NC1CCCCC1,·,·,–,·,·,·,·,·
N#Cc1ccc(/C=C/C(=O)c2cccnc2)cc1,82,–,–,–,–,–,92,96
O=C(NCC1CCCO1)/C(=C\c1ccco1)NC(=O)c1ccc(Cl)cc1 (configuration not stated),–,–,–,–,–,–,·,·
CC1(OC(=O)C2CCCC2)C(=O)C=C2C=C(c3ccsc3)N(CCc3ccccn3)C=C2C1=O (configuration not stated),–,–,–,·,–,–,·,·
CCN(CC)C(=O)C1=C(C)N(Cc2ccccc2)C(=O)C(CC(=O)NC2CCCC2)C1 (configuration not stated),–,–,–,·,–,–,·,·
CCOC(=O)C(=Cc1cc(=O)c(OC)co1)C(=O)OCC,24,–,–,–,–,–,76,90
Cc1ccc(S(=O)(=O)c2cc3ccccc3oc2=O)cc1,–,–,–,–,–,–,·,·
CN(C)c1ccc(-c2ccnc3c2CC(C)(C(=O)NCC2CCOCC2)O3)cc1 (configuration not stated),–,–,–,·,–,·,·,·
O=C(Nc1cccc(-c2cccc(Cl)c2)c1)C1CCN(Cc2ccc(CO)o2)CC1,27.0,–,–,·,–,–,–,–
OCc1ccc(-c2cncc3nccn23)cc1,–,–,–,·,–,·,·,·
SMILES,ABHD5-PLIN5 inh,NOD2 RIPK2 PPI,PRMT1 FP inh,TLR4-MyD88 BLA,Granule exo inh,TLR9-MyD88 inh,ABHD5-PLIN5 conf,HNF4 split-luc
CC(C)(C)NC(=O)C(c1ccc(-c2ccccc2)cc1)n1c(=O)c(-c2ccco2)nc2ccccc21 (configuration not stated),72.9,–,–,·,–,·,93.8,28.2
CN1CCN(C2=Cc3ccccc3Sc3cc(F)ccc32)CC1,23,–,–,–,–,–,–,–
COc1ccc(C=NNC(=O)Cc2cc(=O)[nH][nH]2)c(OC)c1,·,·,–,·,·,·,·,·
CCOc1ccc2[nH]c(=O)c(CN(Cc3ccco3)C(CC)c3nnnn3Cc3ccccc3)cc2c1 (configuration not stated),24.0,–,–,–,–,–,–,21.3
CC(=O)Cc1cc(O)c2ccccc2c1OC(=O)c1ccccc1,67,–,–,–,–,–,84,54
O=C(NC1CCCCC1)C(C1CC1)n1c(=O)c(-c2ccco2)nc2ccccc21 (configuration not stated),65.5,–,–,·,–,·,71.0,34.1
Cn1ncc2c(=O)[nH]c(N)nc21,–,–,–,·,–,–,·,·
CCS(=O)(=O)Nc1ccc2c(c1)C(=O)N(C)[C@@H]1CC[C@H](CC(=O)NCCCN3CCOCC3)O[C@H]1CO2,·,·,–,·,·,·,·,·
CCOC(=O)C1CCN(C(=O)CCc2nnc3ccc(NCc4ccco4)nn23)CC1,51.1,–,–,·,–,–,–,–
CSc1nnc(NC(=O)c2nc(S(=O)(=O)Cc3ccccc3F)ncc2Cl)s1,25,–,–,·,–,–,86,55
CCCCCNC(=O)C(c1ccc(C(F)(F)F)cc1)n1c(=O)c(-c2ccco2)nc2ccccc21 (configuration not stated),83.0,–,24.7,·,–,·,46.6,–

# High-throughput results as filed in PubChem.
